# Source: PubChem (National Center for Advancing Translational Sciences (NCATS))
# A selection: hits, their analogues and other compounds. The true share with any hit is near 3.3%.
# LDHA block = inhibitors of human lactate dehydrogenase A; P00338; purified LDHA, NADH/diaphorase-resazurin fluorescence; hits give low values; activity change, % (values are at about 110 or 230 µM); 0.15% of 480,000 active; AID 1347041; in the data active means activity change below about -30%; inconclusive means mostly about -25% to -30%;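 further: plate controls were DMSO wells for no effect and wells without enzyme for full effect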
#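 Human LDH5 (2 nM) was incubated with 0.06 mM NADH and 0.2 mM pyruvate for 5 min at room temperature in Tris pH 7.4. Remaining NADH was coupled through diaphorase/resazurin, and resorufin fluorescence was read at 0 and 20 min.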
# PI4K2A inh = inhibitors of human PI4K2A; Q9BTU6; purified PI4K2A, ADP-Glo luminescence, 1 h; hits give low values; activity change, negative = inhibition, % at 76.9 µM; 0.13% of 420,000 active; in the data active means activity change below about -50%; inconclusive means mostly about -30% to -49%;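 further: -100% = wells without enzyme as full effect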
# Target sequence (Q9BTU6 whole entry, looked up): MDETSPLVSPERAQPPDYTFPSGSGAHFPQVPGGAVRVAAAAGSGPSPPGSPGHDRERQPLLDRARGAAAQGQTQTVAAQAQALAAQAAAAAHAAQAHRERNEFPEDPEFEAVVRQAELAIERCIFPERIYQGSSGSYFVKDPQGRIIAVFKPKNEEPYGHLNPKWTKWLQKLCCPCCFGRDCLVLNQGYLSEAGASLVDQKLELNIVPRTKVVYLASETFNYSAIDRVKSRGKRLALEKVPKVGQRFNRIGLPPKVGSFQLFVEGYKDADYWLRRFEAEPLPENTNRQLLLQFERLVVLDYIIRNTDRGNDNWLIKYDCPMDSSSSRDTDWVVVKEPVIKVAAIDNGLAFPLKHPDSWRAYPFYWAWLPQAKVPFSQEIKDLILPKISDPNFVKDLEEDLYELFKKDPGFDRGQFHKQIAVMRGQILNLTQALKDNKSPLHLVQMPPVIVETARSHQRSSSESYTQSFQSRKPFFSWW
#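 PI4K2A activity was measured by ADP-Glo luminescence: enzyme (4 ug/mL stock) and phosphatidylinositol (1.2 mM stock) in Tris pH 7.5/MgCl2/EGTA/Triton X-100 buffer were reacted with ATP (300 microM stock) for one hour at ambient temperature.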
# D3 ag = activates the human D3 dopamine receptor. 0.58% of 410,000 active. D3R DiscoveRx beta-arrestin cells, luminescence, 90 min. max activation, %; in the data active means max activation above about 30%; further: 0% is about no effect
#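 Agonist-mode cell screen: cells plated at 1500/well and incubated overnight at 37 °C, then exposed to library compounds for 90 min at 37 °C. Detection reagent was added for 30–60 min at room temperature, and luminescence was read.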
# D3 antag = D3 dopamine receptor (human) antagonism; P35462; AID 652054; 2.5% of 360,000 active; max response, negative = inhibition, %; D3R cells, DiscoveRx beta-arrestin luminescence, antagonist mode; hits give low values; in the data active means max response below about -50%; inconclusive means no clear call, values can overlap the other calls; further: on the % scale 0 is the no-effect control and ±100 the full control effect
#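 Cells expressing the human receptor were seeded at 1500 cells/well, incubated overnight at 37 degrees C in 5% CO2, then exposed to library compounds with dopamine controls for 90 minutes at 37 degrees C before luminescent detection.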
# PI5P4Ka inh = PI5P4K alpha (human) kinase inhibition; 1.2% of 330,000 active; PI5P4Kalpha enzyme, ADP-Glo luminescence, 60 min; hits give low values; P48426; max response, %; active means max response of -50% or lower; inconclusive means between -30% and -50%; inactive means -30% or higher; further: value at the top dose of about 77 µM; on the % scale 0 is the no-effect control and ±100 the full control effect
#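 Controls without substrate or without enzyme flank wells where PI5P4Kalpha converts substrate using 5 microM ATP (final). Incubation lasts 60 minutes at room temperature; ADP formed is read by ADP-Glo luminescence.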
# Active calls of the source: *; ? = inconclusive; · = not tested or not shown.
SMILES,LDHA block,PI4K2A inh,D3 ag,D3 antag,PI5P4Ka inh
Cc1cccc(-c2cc(C(=O)Nc3ccncc3)c3ccccc3n2)c1,-4,-2,35*,100,9
CN1CCc2c(sc(NC(=O)c3ccc([N+](=O)[O-])o3)c2C(N)=O)C1,5,-8,-14,-56*,2
O=C(NCCN1CCN(c2cccc(Cl)c2)CC1)Nc1ccccc1,-3,4,-4,-91*,-2
CCn1c(CN2CCCCC2)nc2cc(S(=O)(=O)N3CCCCC3)ccc21,-2,-2,-10,-81*,1
CCOC(=O)N1CCc2c(sc(NC(=O)CN3CCOCC3)c2C#N)C1,-7,2,11,2,5
O=c1oc2ccccc2c(O)c1/C=C1\C=Nc2ccccc21,2,-17,-2,8,-56*
CCc1ccc(Nc2ccc3nonc3c2[N+](=O)[O-])cc1,-5,-11,-13,0,1
COc1ccc(N(C)S(=O)(=O)c2ccc3c(c2)C(=O)Nc2cc(Cl)ccc2O3)cc1,9,·,·,·,·
CCn1nc(C(=O)OCC(=O)Nc2ccc(S(=O)(=O)N(C)C)cc2)c2ccccc2c1=O,-2,·,·,·,·
CN1CCCN(C(=O)C2CCCN(C(=O)c3ccc4c(c3)NC(=O)CS4)C2)CC1 (configuration not stated),·,6,·,·,·
O=C1Nc2ccccc2SC(c2ccccc2)C1O (configuration not stated),1,-13,-2,-12,-82*
O=C1/C(=C/c2ccccc2)CCc2ccccc21,3,·,·,·,·
CC1Cc2ccccc2N1C(=O)c1cccc(S(=O)(=O)Nc2ccccc2F)c1 (configuration not stated),-1,·,·,·,·
CC1CCCN(CCCNC(=O)c2ccc3c(c2)N(Cc2ccc(F)cc2)C(=O)c2ccccc2S3=O)C1 (configuration not stated),-5,0,-20,-82*,-6
Cc1nc2nc(-c3ccccc3Cl)nn2c(C)c1CC(=O)N1CCCC1,0,·,·,·,·
CN(c1ccccc1)S(=O)(=O)c1ccc2c(c1)OCCO2,-5,-5,41*,-11,-5
COc1ccc(Nc2nc(N)c(C(=O)c3cc(C)ccc3C)s2)cc1,4,·,·,·,·
O=C(/C=C/c1ccco1)NC(=S)Nc1cc(-c2nc3ccccc3s2)ccc1Cl,-12,-11,-4,-21,-56*
CCOC(=O)C(C)Sc1nc(-c2ccco2)cc(C(F)(F)F)c1C#N (configuration not stated),8,9,0,-30,-56*
Cc1nnc(N2CCN(c3ccccc3)CC2)[nH]c1=O,0,2,3,14,-55*
Cc1ccc(-c2ccc(N)cc2)o1,-15,·,·,·,·
CCN(CC)CCOc1ccc(Br)cc1,-12,2,-31,-119*,·
N#Cc1c(-c2ccccc2)ccn(Cc2ccccc2Cl)c1=O,-1,-3,-1,-51*,7
CC(=O)NC1CCN(CC(=O)Nc2cccc([N+](=O)[O-])c2)CC1,-1,-1,3,2,0
CC(C)(C)c1ccc(NC(=O)CNS(=O)(=O)c2ccccc2Br)cc1,12,·,·,·,·
SMILES,LDHA block,PI4K2A inh,D3 ag,D3 antag,PI5P4Ka inh
NC(=O)CN(CC(=O)NC1CCC(C(F)(F)F)CC1)C1CCCC1 (configuration not stated),-3,·,·,·,·
COc1ccc(C(=O)c2c(-c3ccc(OC)cc3)oc3ccc(-c4ccc(OC)nc4)cc23)cc1,-4,6,4,16,-2
COc1ccc(C(=O)NNC(=S)NC(=O)c2cccc([N+](=O)[O-])c2)cc1,-3,-12,-1,27,?
COc1ccc(NCc2nc3ccccc3n2CCOc2ccccc2)cc1,10,-1,-4,-12,0
Cc1c(Cc2ccccc2)sc(NC(=O)c2ccco2)c1C(N)=O,-4,10,4,7,·
O=C(Cc1cccs1)N=Nc1c(O)[nH]c2ccccc12,-1,-3,-7,-12,-25
CC(C)(C)c1ccc(C(=O)N/C(=C\c2ccc(Cl)cc2)C(=O)O)cc1,-2,·,·,·,·
C=CCn1c2ccccc2c2nnc(SCCN3CCCCC3)nc21,-6,2,-16,?,-9
CCC1c2ccsc2CCN1C(=O)CC12CC3CC(CC(Br)(C3)C1)C2 (configuration not stated),11,·,·,·,·
CCOc1cc(C(c2c(C)[nH][nH]c2=O)c2c(C)[nH][nH]c2=O)cc([N+](=O)[O-])c1O,26,-18,-9,?,-18
c1ccn2c(Nc3ccc4c(c3)OCCO4)c(-c3ccsc3)nc2c1,-2,·,·,·,·
Cc1csc(C(C#N)C(=O)CSc2ccc(C(F)(F)F)cn2)n1 (configuration not stated),4,·,·,·,·
CCOC(=O)c1nc(NCc2ccc(OC)cc2OC)c2ccccc2n1,0,·,·,·,·
CCOc1ccc(Oc2ccc(NC(=O)c3ccc4c(c3)NC(=O)CS4)cc2)cc1,9,·,·,·,·
O=C1C(Cl)=C(N2CCOCC2)C(=O)N1CCc1ccccc1,-11,1,2,-28,0
CC1CC(C)CN(CCCCOc2ccc([N+](=O)[O-])cc2)C1 (configuration not stated),-11,11,-12,-82*,-3
Cc1ccccc1C(=NCCCN(C)C)c1ccccc1C,-7,-2,-9,-75*,2
Cc1cc(C(=O)N/N=C/c2ccc(O)c(O)c2O)c(C)n1-c1ccccc1,7,-11,4,3,-62*
O=c1[nH]c2ccccc2c(O)c1-[n+]1ccccc1,-3,-7,32*,-18,-12
O=C(O)c1cccc(S(=O)(=O)N2CCC(n3nnc4cc(C(F)(F)F)ccc43)CC2)c1,-12,-3,-14,-76*,2
C#CCOCCOCCOCCNc1nc(N2CCN(C(=O)CCCCCCCCCCNC(=O)[C@@H](CCSC)n3cc(CCO)nn3)CC2)nc(N2CCN(C(=O)CCCCCCCCCCNC(=O)[C@H]([C@@H](C)CC)n3cc(CCCCCN)nn3)CC2)n1,0,0,-29,-2,-54*
Cc1csc2cc(-c3cccc([N+](=O)[O-])c3)c(-c3cccc([N+](=O)[O-])c3)c[n+]12,-2,1,-23,-61*,-6
COC(=O)Nc1ccc(SCC(=O)c2cccc([N+](=O)[O-])c2)cc1,-1,-4,-5,-60*,1
COc1ccc(/C=C2/SC(=S)N(NS(=O)(=O)c3ccccc3)C2=O)cc1,-6,-6,16,-8,?
CCOC(=O)Cc1csc(SCC(=O)Nc2sc3c(c2C(N)=O)CCC3)n1,-2,-8,8,0,-90*
COc1cc(/C=C/c2nc3ccccc3nc2/C=C/c2cc(OC)c(OC)c(OC)c2)cc(OC)c1OC,12,·,·,·,·
